High-throughput results as filed in PubChem BioAssay.
NSD2 HMT inh: NSD2 histone methyltransferase inhibitors, primary screen, biochemical, AlphaScreen, single concentration, set 2; inhibition, % at 12.5 µM; Histone-lysine N-methyltransferase NSD2 (Homo sapiens), O96028; hit rate 0.54% among 310,000; AID 743445, 2014; NSD2 peptide methylation, 120 min; in the data active = inhibition above about 50%
SIRT5 inh: SIRT5 desuccinylase inhibitors, primary screen, biochemical, fluorescence imaging, single point, set 5; NAD-dependent protein deacylase sirtuin-5, mitochondrial (Homo sapiens), Q9NXA8; hit rate 1.1% among 330,000; AID 652115, 2013; Purified SirT5, succinyl-peptide AMC, trypsin-coupled fluorescence; inhibition, % at 15 µM; in the data active = inhibition above about 15%
Target sequence (Q9NXA8 whole entry, looked up): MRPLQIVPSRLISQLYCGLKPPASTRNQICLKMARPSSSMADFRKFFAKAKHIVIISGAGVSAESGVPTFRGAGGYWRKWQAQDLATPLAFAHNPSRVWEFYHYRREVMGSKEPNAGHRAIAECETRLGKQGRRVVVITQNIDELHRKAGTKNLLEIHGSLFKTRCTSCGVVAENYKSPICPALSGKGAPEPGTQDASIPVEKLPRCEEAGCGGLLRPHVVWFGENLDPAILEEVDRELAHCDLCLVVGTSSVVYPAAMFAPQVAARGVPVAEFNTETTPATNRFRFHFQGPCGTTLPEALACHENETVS
CASP6 VEID inh: human caspase-6 inhibitors, primary screen, biochemical, VEID-R110 fluorescence, single point, set 2; purified caspase-6, Z-VEID-R110 cleavage fluorescence; inhibition, % at 12.5 µM; P55212; AID 686996, 2013; hit rate 0.53% among 350,000;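 active = mean inhibition across replicates at least about 35%, with every replicate also reaching that limit, limit read from the data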;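 note: 0% = median of neutral control wells and 100% = no fluorescence left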
Target sequence (P55212 24-179 limits assumed): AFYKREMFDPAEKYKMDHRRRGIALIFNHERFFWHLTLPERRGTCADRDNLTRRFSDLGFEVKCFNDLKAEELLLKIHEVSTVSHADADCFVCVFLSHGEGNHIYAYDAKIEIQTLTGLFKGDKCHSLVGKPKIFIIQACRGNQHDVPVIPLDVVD
Target sequence (P55212 194-293 limits assumed): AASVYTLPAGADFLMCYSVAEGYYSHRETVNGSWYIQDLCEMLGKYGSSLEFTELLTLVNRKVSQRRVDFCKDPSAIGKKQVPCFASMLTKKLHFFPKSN
PfHsp90 yeast 2: growth inhibition of PfHsp90-expressing yeast, primary screen, antimalarial PfHsp90 inhibitor project, S. cerevisiae, BacTiter-Glo luminescence, single point, set 2; AID 504621, 2011; inhibition, % at 9.4 µM; BacTiter-Glo ATP, 48 h; yeast lacking PDR1 and PDR3 efflux regulators; hit rate 0.32% among 310,000;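 active = every replicate shows inhibition above about 80%, whatever the replicate mean, limit read from the data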;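 note: 0% = DMSO neutral controls and 100% = 20 µM radicicol positive controls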
ARNT TACC3 PPI: disruptors of ARNT/TACC3 protein interaction, primary screen, biochemical, AlphaScreen, single concentration | hit rate 0.66% among 390,000 | inhibition, % at 9.99 µM | AlphaScreen His-ARNT PAS-B/GST-TACC3 binding, luminescence; TACC3 fragment carries E629A point mutation | AID 623870, 2012;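 active = mean inhibition of replicates at least 50% and at least half of replicates each reaching 50%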;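 note: 0% = complete ARNT plus TACC3 wells and 100% = ARNT alone without TACC3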
Numbers without * were called inactive; nt = no result given; ! = a repeat was not active. A selection: hits, their analogues and other compounds. The true share with any hit is near 2.1%.

SMILES	NSD2 HMT inh	SIRT5 inh	CASP6 VEID inh	PfHsp90 yeast 2	ARNT TACC3 PPI
O=C1N/C(=C\c2ccc(O)cc2)C(=O)c2ccccc21	0.7	3.7	82.8*	nt	6.6
CCC(=O)N1C[C@@H](C)[C@@H](OC)CN(C)C(=O)c2cc(NS(C)(=O)=O)ccc2OC[C@H]1C	nt	-2.7	-1.2	nt	-3.8
O=C(CNCc1ccccc1)NCCCN1CCCC1=O	-2.4	17.0*	-2.1	-19.0	-4.5
COc1ccc(S(=O)(=O)N(C)C[C@@H]2Oc3ccc(NC(=O)C4CCCCC4)cc3C(=O)N([C@H](C)CO)C[C@H]2C)cc1	nt	5.0	-2.7	nt	-9.9
CCCCCCCCN1C(=O)[C@H](CC(=O)NCCCOC)C[C@@]2(C(=O)OC)CCCCC=C12	nt	-0.2	0.6	nt	nt
Cc1ccc(NC(=O)CSc2sc3c(O)cc(=O)[nH]c3c2C#N)c(F)c1	nt	nt	29.1	21.6	-2.9
O=[N+]([O-])c1ccc2c(c1)nc1n2CCCCC1	-2.8	16.6*	-3.1	5.6	-2.1
C[C@@H]1CN([C@H](C)CO)S(=O)(=O)c2ccc(-c3cncnc3)cc2O[C@@H]1CN(C)C(=O)C1CCC1	nt	2.4	0.4	nt	5.8
N#Cc1ccc(Oc2cccc3cccnc23)c([N+](=O)[O-])c1	nt	-7.8	-1.7	-8.9	-0.5
CCc1ccc([C@@H]2CC=C(C(=O)O)[C@H](c3ccc(C(C)(C)C)cc3)N2S(=O)(=O)c2ccc(C)cc2)cc1	nt	22.3*	45.1*	-21.7	-0.5
O=C(Nc1ccc(Cl)cc1)N[C@H]1CC[C@H](CCNC(=O)c2cc(Cl)cc(Cl)c2)O[C@@H]1CO	nt	-0.8	2.3	nt	nt
COc1ccc(C2CCCN2C(=S)Nc2ccc(C)c(C)c2)cc1OC (centres undefined)	1.4	-2.8	-1.7	-10.6	-3.1
NC(=Nc1nc(-c2ccccn2)cc2ccccc12)c1ccccn1	-3.4	-4.6	-8.3	142.1*	25.1
O=C(O)c1ccccc1-c1c2cc(I)c(=O)c(I)c-2oc2c(I)c(O)c(I)cc12	nt	29.4*	-226.3	18.0	-1.6
Cn1cnc(S(=O)(=O)N2[C@@H]3CNC[C@H]2C3c2ccc(-c3ccccc3F)cc2)c1 (some centres undefined)	nt	-0.7	-12.9	nt	nt
O=[N+]([O-])c1ccc(N=Nc2c(Cl)cc(O)cc2Cl)cc1	nt	2.2	6.2	131.2*	30.1
CCN(C(=O)C(C)N1C(=O)/C(=C/c2ccco2)SC1=S)C1CCS(=O)(=O)C1 (centres undefined)	26.2	5.4	50.2*	8.6	16.1
Cc1cccc(N2CCN(C(=O)CCS(=O)(=O)c3ccc(Br)cc3)CC2C)c1 (centres undefined)	1.3	-1.7	66.9*	26.5	nt
Cc1ccc(CN(C)C[C@@H]2OCc3cnnn3CCCC(=O)N([C@H](C)CO)C[C@@H]2C)cc1	nt	18.2*	0.0	nt	-5.6
O=C(c1cccnc1)N1C[C@H]2[C@@H](c3ccccc31)[C@@H](CO)N2C(=O)Nc1cccc(F)c1	nt	-2.2	-6.2	nt	-5.3
C[C@H](O)C#Cc1ccc2c(c1)O[C@@H](CN(C)Cc1ccc(-c3ccccc3)cc1)[C@H](C)CN([C@@H](C)CO)S2(=O)=O	nt	16.6*!	-2.2	nt	4.7
Cc1ccccc1N1C(=O)C2ON(c3ccccc3)C(c3ccco3)C2C1=O (centres undefined)	-1.3	23.1*	1.1	17.6	-8.7
O=[N+]([O-])c1ccccc1N=Nc1ccc(O)cc1	17.9	8.0	1.7	-2.0	18.8
O=C(C[C@@H]1C=C[C@@H](NC(=O)c2ccncc2)[C@H](CO)O1)NCc1ccncn1	nt	-4.0	1.3	nt	nt
COc1ccccc1/C=C/C=N/n1c(-c2ccccn2)n[nH]c1=S	11.8	2.3	0.2	2.7	65.5*
SMILES	NSD2 HMT inh	SIRT5 inh	CASP6 VEID inh	PfHsp90 yeast 2	ARNT TACC3 PPI
Cc1cc(N2CCN(C(=O)c3ccco3)CC2)n2ncc(-c3ccccc3)c2n1	-6.3	nt	nt	124.2*	-6.6
O=C(NC1CC1)c1cccc2c1C(=O)c1ccc(N3CCC(N4CCCCC4)CC3)cc1S2(=O)=O	nt	16.8*	-5.5	nt	nt
COc1cccc(/C=N/N2C(=O)CSC2=S)c1O	-32.5	8.1	13.1	-6.2	67.0*
CCC(=O)N[C@@H]1C=C[C@@H](CC(=O)NCc2ccc(OC)cc2)O[C@H]1CO	nt	1.5	5.5	nt	-33.2
COC(=O)c1ccc(CNC(=O)/C=C/[C@H]2O[C@@H](n3cc(C)c(=O)[nH]c3=O)C[C@@H]2O)cc1	nt	21.2*	2.4	nt	nt
Cc1c(NS(=O)(=O)c2cc(C(=O)NCc3cccc(Cl)c3)ccc2Cl)c(=O)n(-c2ccccc2)n1C	2.4	-0.9	0.6	nt	-0.6
COc1ccc(-c2cc3c(c(-c4ccc(Oc5ccccc5)cc4)n2)[Si](C(C)C)(C(C)C)OC3)cn1	nt	1.7	-3.1	nt	3.3
C[C@@H]1CN([C@@H](C)CO)C(=O)c2cc(NC(=O)Cn3cnnn3)ccc2O[C@@H]1CN(C)S(C)(=O)=O	nt	2.1	-0.3	nt	-2.2
CCC(C)(C)C1CCC(=NNS(=O)(=O)c2ccc(C)c([N+](=O)[O-])c2)CC1 (centres undefined)	4.7	18.0*	-5.9	4.1	1.5
COc1ccccc1S(=O)(=O)N(C)C[C@@H]1Oc2cc(C#CCC(C)C)ccc2S(=O)(=O)N([C@H](C)CO)C[C@H]1C	nt	28.3*	5.1	nt	-0.9
COC(=O)c1c(-c2ccc(OC)cc2)oc2ccc(-c3cc(OC)c(OC)c(OC)c3)cc12	nt	22.8*	2.5	9.2	-7.0
Cc1ccc(Cn2ncc3c(NN)ncnc32)cc1	4.2	1.0	0.5	-11.7	66.1*
C[C@H](CCC(=O)OCc1cn(CC(=O)c2ccc(O)cc2)nn1)C1CC[C@H]2[C@@H]3CC[C@@H]4C[C@H](O)CC[C@]4(C)[C@H]3C[C@H](O)[C@]12C (some centres undefined)	nt	32.9*	nt	-1.9	0.3
CN1C(=O)c2cc(NC(=O)c3ccno3)ccc2OC[C@H]2O[C@@H](CC(=O)NCC3CC3)CC[C@@H]21	nt	2.4	-0.7	nt	-11.8
O=C1CS/C(=N/N=C/c2ccccc2)N1c1ccc(O)cc1	-8.7	1.9	-1.4	1.3	3.5
CCNC(=O)C[C@@H]1CC[C@H]2[C@@H](COc3ccc(NC(=O)c4ccc5c(c4)OCO5)cc3C(=O)N2C)O1	nt	1.6	-0.8	nt	-6.3
C[C@@H]1CN([C@@H](C)CO)C(=O)Cc2cc(NC(=O)CCC(F)(F)F)ccc2O[C@H]1CN(C)Cc1ccc(Cl)c(Cl)c1	nt	8.0	2.0	nt	7.0
Cc1nc2ccc(C(=O)N/N=C/c3ccccc3O)cc2[nH]1	2.1	1.1	-6.4	-3.7	93.3*
Nc1c(N2CCCC2)cc(Cl)c2nonc12	nt	nt	nt	23.4	37.3*
CC(=O)c1ccc(S(=O)(=O)Nc2c(C)nn(C)c2C)cc1	9.8	-1.8	43.3*	nt	-3.6
CC(=O)C1=C(O)C(=Cc2ccccc2)OC1=O	6.1	20.0*	21.4	nt	nt
COc1ccc(CC2=C(O)c3ccccc3C(=O)C2=O)cc1	2.3	0.7	3.6	-2.4	23.7
CC(C)C(=O)Nc1ccc2c(c1)C(=O)N(C)[C@@H]1CC[C@H](CC(=O)O)O[C@H]1CO2	nt	-2.1	-1.0	nt	-10.2
